Bioassay records as filed in PubChem.
HT1080-NT tox – kills 2HG-producing HT-1080-NT fibrosarcoma cells; HT-1080-NT fibrosarcoma viability, CellTiter-Glo ATP luminescence, 48 h; AID 686970; 360,000 tested, 1.6% active; Potency, µM (doses to about 46.1 µM), usual class: cytotoxic;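 also: NT is the 2HG producing partner of a matched IDH1 knockdown line; nearly all actives have a fitted effect of over 55% in size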
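HT-1080-NT; 750 cells/well; 5% FBS RPMI; 48 h compound, 37 degrees C; CellTiter-Glo luminescence; curve fitting and curve-class assignment.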
KB-V1 MDR tox – kills drug-selected multidrug resistant KB-V1 cells. KB-V1 MDR cells viability, CellTiter-Glo, 72 h. Potency, µM (highest dose often 46.1 µM), usual class: cytotoxic. 400,000 tested, 3.4% active; also: nearly all actives have a fitted effect of over 60% in size
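Compound-treated KB-V1 multidrug-resistant cells, 72 h, 37 degrees C; viability by CellTiter-Glo. Fitted qHTS curves give the values.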
KB-3-1 cytotox – kills parental KB-3-1 adenocarcinoma cells. Potency, µM (doses to about 46.1 µM), actives largely listed as cytotoxic. 400,000 tested, 1.4% active. KB-3-1 viability, CellTiter-Glo ATP luminescence, 72 h; also: nearly all actives have a fitted effect of over 60% in size
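72 h, 37 °C compound treatment of KB-3-1 parental cells; CellTiter-Glo added, 10 min, luminescence read. Data corrected against DMSO-only plates and normalized before curve fitting.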
SW480 rerep – induces DNA re-replication in SW480 colon adenocarcinoma cells; SW480 DNA re-replication, Hoechst DNA content imaging, 48 h; Potency, µM (top dose mostly 46.1 µM), usual class: activators; 340,000 tested, 1.8% active; AID 624297; also: nearly all actives have a fitted effect of over 55% in size
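250 cells/well; 23 nL cpd via pin tool; 48 hr, 37 C, 5% CO2; Hoechst 40 min; imager read of total nuclear intensity, ex 405/em 500-530 nm.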
HT1080 IDH1KD tx – toxicity to HT-1080 IDH1 knockdown cells (counter line); HT-1080 IDH1 knockdown viability, ATP luminescence, 48 h; 360,000 tested, 2% active; AID 686971; Potency, µM (highest dose often 46.1 µM), actives largely listed as cytotoxic
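Cytotoxicity counter-line: IDH1KD HT-1080, 48 h, CellTiter-Glo. Curves classed by r2, magnitude and activity.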
MCF10A rereplic – inducers of DNA re-replication in MCF 10A breast cells; MCF 10A DNA re-replication, Hoechst nuclear intensity, 48 h; Potency, µM (top dose mostly 46.1 µM), usual class: activators; 350,000 tested, 2.9% active; also: nearly all actives have a fitted effect of over 50% in size
Of the large screens only hits and unclear results are named; the others gave an inactive call. This is a sample that favours compounds with a hit; in the whole collection about 8% have one here. Calls follow the shape of the dose curve; as a rule, active = well fitted curve in the direction sought with a large enough effect; inconclusive = small, poorly fitted or top-dose-only effect, or another doubt; inactive = no such curve, though single readings can be large; an effect the other way counts as inactive or inconclusive.

O=C(Nc1cccc(S(=O)(=O)N2CCOCC2)c1)c1ccc(=O)[nH]c1	none
Cc1cc(C)n(-c2ncc(C#N)cn2)n1	KB-3-1 cytotox inconclusive
O=c1c2cc(N3CCOCC3)ccc2[nH]c(=S)n1Cc1ccccn1	MCF10A rereplic inconclusive
O=C(c1ccc(Br)cc1)c1cc([N+](=O)[O-])ccc1N1CCOCC1	HT1080-NT tox 5.2µM, KB-V1 MDR tox 4.6µM, SW480 rerep 0.58µM, HT1080 IDH1KD tx 5.8µM, MCF10A rereplic inconclusive
C=C1C(=O)[C@@]23[C@H](O)C[C@@H]4C(C)(C)CC[C@H](O)[C@]4(C)[C@@H]2C[C@H](O)[C@@H]1[C@H]3O	KB-V1 MDR tox inconclusive, KB-3-1 cytotox inconclusive, SW480 rerep 2.59µM, HT1080 IDH1KD tx inconclusive, MCF10A rereplic 6.51µM
CCN(CC)C(=O)[C@H]1CC(CC(=O)NC/C=C(\C)CCC=C(C)C)C(=O)N2CCc3c([nH]c4ccc(OC)cc34)[C@]12C (some centres not stated)	HT1080-NT tox inconclusive, KB-V1 MDR tox inconclusive, KB-3-1 cytotox inconclusive, SW480 rerep inconclusive, HT1080 IDH1KD tx 16.4µM, MCF10A rereplic inconclusive
Cc1ccc(N=C2CCCCCN2C)c(C#N)c1	none
CSc1ccc(CNC(=O)Cc2ccc(NC(=O)C3=C(C)OCCS3)cc2)cc1	HT1080-NT tox inconclusive, KB-V1 MDR tox inconclusive, KB-3-1 cytotox 5.8µM, HT1080 IDH1KD tx 16.4µM, MCF10A rereplic inconclusive
Cc1ccc(C)c(OCC(O)CN2CCc3ccccc3C2)c1C (configuration not stated)	HT1080-NT tox inconclusive, SW480 rerep inconclusive, HT1080 IDH1KD tx 9.2µM
CCc1nnc(N/N=C\c2ccc(OC(C)=O)c(OC)c2)n1N	HT1080-NT tox inconclusive, SW480 rerep inconclusive, HT1080 IDH1KD tx 18µM, MCF10A rereplic 23µM
Cc1ccc(C(=O)NCc2ccccc2)cc1Br	KB-V1 MDR tox 18.4µM
Cc1ccc2[nH]c(=O)c(CN(Cc3cccs3)C(=S)NCc3ccco3)cc2c1	KB-V1 MDR tox 18µM
CC(=NNC(=S)N1CCCCC1)c1cccc(C)n1	KB-V1 MDR tox inconclusive, KB-3-1 cytotox 0.23µM, SW480 rerep inconclusive, HT1080 IDH1KD tx inconclusive, MCF10A rereplic inconclusive
Cc1cc2cc(CCNC(=O)c3ccc(Br)o3)c(=O)[nH]c2cc1C	none
Cc1c(NC(=O)CN2CCN(C(=O)c3ccco3)CC2)c(=O)n(-c2ccccc2)n1C	none
CCn1c2ccccc2c2cc(NC(=O)c3cc(C)on3)ccc21	HT1080-NT tox inconclusive, KB-V1 MDR tox inconclusive, SW480 rerep inconclusive, HT1080 IDH1KD tx 23µM
COc1cc(C(C[N+](=O)[O-])c2c(-c3ccccc3)cc3ccccn23)cc(OC)c1OC (configuration not stated)	HT1080-NT tox inconclusive, KB-3-1 cytotox inconclusive, SW480 rerep 11.6µM, MCF10A rereplic inconclusive
Cc1ccc(C)n1-c1ccc(C(=O)Nc2ccccc2)cc1	SW480 rerep inconclusive, MCF10A rereplic inconclusive
Cc1cccc(C(=O)N2CCN(S(=O)(=O)c3ccc4c(c3)OCCCO4)CC2)c1[N+](=O)[O-]	none (no result: KB-V1 MDR tox, KB-3-1 cytotox)
O=Cc1s/c(=N\S(=O)(=O)c2ccccc2)n(CCCCl)c1Cl	HT1080-NT tox 7.3µM, KB-3-1 cytotox inconclusive, SW480 rerep 8.2µM, HT1080 IDH1KD tx 7.3µM, MCF10A rereplic inconclusive
Cc1cccn2c(=O)c3cc(C#N)c(=N)n(CCN4CCOCC4)c3nc12	none
CCCCN(c1ccccc1)S(=O)(=O)c1ccc2c(c1)CCN2C(=O)CCC(=O)O	none
CN(C)C=NC(=O)c1ccc(N2CCN(c3ncc(C(F)(F)F)cc3Cl)CC2)cc1	HT1080-NT tox inconclusive, HT1080 IDH1KD tx inconclusive, MCF10A rereplic 14.6µM
CSCC(=O)NC1CCCc2c1cnn2-c1cc(F)cc(F)c1 (configuration not stated)	none
COc1ccc(-c2sc3cc(OC)c(OC)cc3c2C#CC(C)(C)O)cc1	HT1080-NT tox inconclusive, MCF10A rereplic inconclusive
Cc1nn(CC(=O)Nc2ccc(Cl)c(S(=O)(=O)N(C)C)c2)c(C)c1[N+](=O)[O-]	KB-V1 MDR tox 20.6µM, MCF10A rereplic inconclusive
CCOC(=O)c1c(C)[nH]c(C)c1C(=O)COC(=O)c1cccc(C)c1O	KB-V1 MDR tox 16µM, MCF10A rereplic inconclusive
CN(C)S(=O)(=O)c1ccc2c(c1)/C(=C/c1cc3c([nH]1)CCCC3)C(=O)N2	KB-V1 MDR tox inconclusive, SW480 rerep 10µM, MCF10A rereplic inconclusive
O=C(Cc1ccccc1)NCC(=O)OCc1ccccc1F	none
Cc1ccc(C)c(N(C(=O)CNC(=O)c2ccco2)C(C(=O)NC2CCCC2)c2ccncc2)c1 (configuration not stated)	none
COc1ccc(OC)c(C(C(=O)NCc2ccco2)N(C(=O)Cn2nnc3ccccc32)C2CC2)c1 (configuration not stated)	KB-V1 MDR tox 6.5µM
COc1ccccc1N1CCN(CCC(=O)Nc2ccc3c(c2)OCO3)CC1	KB-V1 MDR tox 20.6µM
Cn1c(SCc2n[nH]c(=S)o2)nnc1-c1ccccc1	none
N=c1n(CC(=O)c2ccc(Br)s2)c2ccccc2n1Cc1ccccc1	KB-V1 MDR tox inconclusive, SW480 rerep inconclusive, MCF10A rereplic inconclusive
CC(C)(C)n1nnnc1C(c1ccc(Cl)cc1)N1CCCc2ccccc21 (configuration not stated)	KB-V1 MDR tox inconclusive
Cc1ccc(S(=O)(=O)Nc2ccc(S(=O)(=O)NC(C)(C)C)cc2)cc1	KB-V1 MDR tox 18.4µM, KB-3-1 cytotox inconclusive
CCC(=O)N1CCN(c2ccccc2NC(=O)Cc2ccc(Cl)cc2)CC1	none
CC(=O)NC(Cc1ccccc1)C(=O)N1CCN(C(=S)NCC(C)C)CC1 (configuration not stated)	none
Cc1oc(-c2ccccc2F)nc1CN1CCC(C(=O)NC2CCCCCCC2)CC1	KB-V1 MDR tox 12µM
CC(C)Oc1ccc(S(=O)(=O)N2CCOCC2)cc1NC(=O)c1cccc(S(=O)(=O)N2CCCC2)c1	KB-V1 MDR tox 18µM
Cc1ccccc1-c1nc(CN2CCC(C(=O)NCCCN3CCOCC3)CC2)c(C)o1	HT1080-NT tox 10µM
Cc1ccc(-n2ncc3c(NCc4ccc5c(c4)OCO5)ncnc32)c(C)c1	KB-V1 MDR tox 4.1µM, KB-3-1 cytotox inconclusive
C=CCn1c(-c2ccc(OC)cc2)csc1=Nc1c(C)n(C)n(-c2ccccc2)c1=O	KB-V1 MDR tox 8.2µM, KB-3-1 cytotox 16.4µM
COc1nc(C)ccc1-c1noc(-c2cccs2)n1	none
COc1cccc(CNC(=O)C2CCN(Cc3cnn(-c4ccccc4)c3-n3cccc3)CC2)c1	MCF10A rereplic inconclusive
COc1ccc(CN(C)C(=O)C2CC(=O)N(c3ccc4c(c3)OCCO4)C2)c(OC)c1 (configuration not stated)	none
CCN1C(=O)c2cccc3c(NS(=O)(=O)c4ccc(NC(C)=O)cc4)ccc1c23	KB-3-1 cytotox inconclusive, MCF10A rereplic inconclusive
Fc1ccc(CSc2nnc(-c3cnccn3)n2Cc2ccco2)cc1	none
C=C1C(=O)c2sccc2C(c2ccc(OC)c(OC)c2)C1COC(C)=O (configuration not stated)	HT1080-NT tox 2.6µM, KB-V1 MDR tox inconclusive, KB-3-1 cytotox inconclusive, SW480 rerep inconclusive, HT1080 IDH1KD tx 2.3µM
